An excerpt weighted towards active compounds, which were near 9.3% of everything screened.
HCV inh = blocks hepatitis C virus | Huh7.5.1 HCVcc-Cre infection, luciferase reporter, 44 h | Potency, µM (series often up to 41.8 µM), for the others: at the highest dose activity change, negative = inhibition, most hits filed as inhibitors | 340,000 tested, 3.4% active | AID 651820; note: potency is the fitted concentration of half-maximal effect
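Antiviral activity was scored by luciferase reporter output from cells infected with HCVcc-Cre (~0.5 moi) in presence of compound, 44 h infection period, cells seeded 1,000/well 4 h prior.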
Sm TGR inh = inhibitors of Schistosoma mansoni thioredoxin glutathione reductase; Q962Y6; 360,000 tested, 3% active; Potency, µM (doses to about 114 µM), without a hit: at the highest dose activity change, negative = inhibition, most hits filed as inhibitors; purified TGR, DTNB reduction, TNB absorbance 405 nm; note: potency is the fitted concentration of half-maximal effect; nearly all actives have a fitted effect of over 60% in size
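TGR 20 nM + NADPH 100 uM (dispensed conc.), cpd preinc 15 min RT; start with NADPH (500 uM addition) then DTNB (15 mM addition). Kinetic TNB absorbance, 405 nm filter. Four-parameter Hill fit across titration.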
FMDV antiviral = antivirals against foot and mouth disease virus. FMDV antiviral cell-based qHTS. Potency, µM (titrated, usually from 57.9 µM), inactives show at the top dose activity change, negative = inhibition, usual class: inhibitors. 410,000 tested, 1.2% active. AID 1159524; calls by dose curve; tested in HEK293T cells; note: read-out not given here; potency is the fitted concentration of half-maximal effect; nearly all actives have a fitted effect of over 45% in size
VACV Venus inh = vaccinia inhibition (Venus reporter). Vaccinia virus Venus reporter expression, fluorescence. Potency, µM (top dose mostly 36.5 µM), for the others: at the top dose activity change, negative = inhibition, usual class: inhibitors. 330,000 tested, 0.46% active; calls by dose curve; tested in A549 cells; note: potency is the fitted concentration of half-maximal effect; nearly all actives have a fitted effect of over 30% in size
HCMV inh = inhibitors of human cytomegalovirus; AID 1259415; activity change, negative = inhibition, % at 57.5 µM; HFF cells, HCMV-luciferase reporter, 72 h; hits give low values; 410,000 tested, 4.5% active; in the data active = activity change below about -60%; inconclusive = no clear call, values can overlap the other calls; inactive = above about -39%
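Cell-based, HFFs, 1000 cells/well, 16 h 37C; cpds in DMSO + HCMV-luc, MOI 1 PFU/cell; 72 h 37C; OneGlo luminescence after 5 min RT; norm. to buffer vs Salinomycin 10uM.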
VACV mCherry inh = vaccinia inhibition (mCherry reporter) | Vaccinia virus mCherry reporter infection, fluorescence | Potency, µM (titrated, usually from 36.5 µM), without a hit: at the highest dose activity change, negative = inhibition, actives largely listed as inhibitors | 310,000 tested, 0.63% active | AID 720579; calls by dose curve; tested in A549 cells; note: potency is the fitted concentration of half-maximal effect; nearly all actives have a fitted effect of over 35% in size
* hit, by the source's call; i = inactive; ? = inconclusive; . = no result shown; + = active, no number; ! = a repeat was not active; [ ] = another dose, or the depositor's remark. Unless noted, calls come from the whole dose curve; as a rule, active = well fitted curve in the direction sought with a large enough effect; inconclusive = small, poorly fitted or top-dose-only effect, or another doubt; inactive = no such curve, though single readings can be large; an effect the other way counts as inactive or inconclusive. % is set by controls: 0 for no effect and ±100 for the full control effect.

SMILES	HCV inh	Sm TGR inh	FMDV antiviral	VACV Venus inh	HCMV inh	VACV mCherry inh
C=CCOc1c(Br)cc(CNCCCN2CCOCC2)cc1OC	?	1%	-1%	.	38	.
COc1ccc(CNC(=O)c2cc3c(=O)n(Cc4ccc(OC)cc4)ccc3nc2C)cc1	.	-3%	0%	-25%	-75*	-26%
COc1ccc([N+](=O)[O-])cc1NC(=O)C(C)Sc1nc(-c2ccccc2)cs1 (centres undefined)	13µM*	21%	-18%	-7%	20	-17%
Cc1cc(N2CCN(C)CC2)nc2ccc(NC(=S)NCc3cccs3)cc12	10µM*	-33%	26%	-16%	3	?
CCOC(=O)C1=C(c2ccccc2)NC(SCC)=C(C#N)C1c1cccnc1 (centres undefined)	-5%	-4%	-3%	3%	?	.
O=C(NC1CC2CCCC(C1)N2)c1ccccc1 (centres undefined)	20%	-18%	12%	-8%	17	i
Cc1ccccc1NC(=O)c1ccc(F)c(S(=O)(=O)N(C)C2CCCCC2)c1	.	-4%	?	-23%	-94*	-17%
CC(C)(C)c1ccc(C2Sc3ccccc3NC3=C2C(=O)c2ccccc23)cc1 (centres undefined)	.	-3%	?	-5%	-104*	-8%
Cc1[nH]n(-c2ccccc2)c(=O)c1/C=N/NC(=O)c1cccc(F)c1	11µM*	2%	-6%	.	-98*	.
Cc1cccc(C(=O)Nc2nc3c(s2)CCCC3)c1	.	4%	0%	-11%	-13	1%
CCCOc1c(Cl)cc(/C=N/O)cc1OCC	?	-11%	?	-26%	-27	.
O=[N+]([O-])c1ccc(/C=N/NS(=O)(=O)c2ccc(Cl)cc2)o1	7%	13µM*	0%	-10%	-10	-14%
O=C(CSc1nnc2ccc(-c3ccccn3)nn12)Nc1ccc(F)cc1	.	.	2%	-14%	-18	-16%
Cc1ccccc1CN1CCN(c2ccc(S(=O)(=O)N3CCCC3)cn2)CC1	?	0%	?	-11%	-64*	-22%
COc1ccc(Nc2ccc(Nc3ccc(OC)cc3)nn2)cc1	7%	-7%	0%	.	-5	.
Cc1cccc(Cn2nnc3c2C(=O)c2ccccc2C3=O)c1	?	-21%	?	.	-100*	.
Cn1c2ccccc2c(=O)c2ccc(C#CC3(O)CCCCC3)cc21	10µM*	-24%	-52%	-26%	?	i
O=C(Nc1cc(Cl)ccc1O)c1snnc1-c1ccccc1	18µM*	-13%	20µM*	.	-100*	.
Cc1[nH]n(-c2ccccc2)c(=O)c1/C=N/Nc1nncc(-c2ccccc2)n1	0.56µM*	-15%	.	?	-99*	4µM*
COc1ccc(S(=O)(=O)N(C)c2ccc(C(=O)N3CCC(C(N)=O)CC3)cc2)cc1OC	?	-33%	-13%	-5%	-100*	i
C=CCNc1nc(Cl)nc(Nc2ccccc2)n1	-29%	2%	37%	.	-1	.
CCOC(=O)Cc1ccc(NC(=O)c2ccc(C(C)(C)C)cc2)cc1	7.1µM*	4%	18µM*	?	-88*	?
COc1ccc(CCNC(=S)N2CCC(C(N)=O)CC2)cc1	?	-1%	2%	-9%	0	-14%
O=C(Nc1cccn(Cc2c(Cl)cccc2Cl)c1=O)c1ccccc1Cl	?	12%	?	.	-31	.
CC1=C(C(=O)Nc2cc(Cl)ccc2C)C(c2ccco2)n2ncnc2N1 (centres undefined)	.	2%	0%	-8%	4	-9%
SMILES	HCV inh	Sm TGR inh	FMDV antiviral	VACV Venus inh	HCMV inh	VACV mCherry inh
Cc1cc(SC#N)cc(C)c1NC(=O)CCl	0%	14µM*	-5%	-9%	-83*	-15%
CC(C(=O)NCc1ccc(F)cc1)n1ccc2cc(S(=O)(=O)N3CCCC3)ccc21 (centres undefined)	11µM*	0%	-20%	-23%	-28	-23%
Cc1cccc(CN2C(=O)[C@@H]3Cc4c([nH]c5ccccc45)C(C)(C)N3C2=O)c1	.	.	?	.	-26	.
CCCc1nc(SCC(=O)c2ccc(OC)cc2)c2ccccc2n1	13µM*	5%	?	-21%	-83*	i
CN(C)c1ccc(/C=C/c2ccnc3ccccc23)cc1O	.	.	.	14%	.	-17%
O=C(Nc1cccc(S(=O)(=O)NC2=NCCC2)c1)c1cn(-c2ccccc2)nc1-c1ccc(F)cc1	11µM*	.	25%	.	2	.
CCN(C(=O)CSc1nnc(-c2ccc3c(c2)OCO3)o1)C1CCS(=O)(=O)C1 (centres undefined)	-3%	4%	1%	-19%	1	-10%
Cc1nc2cc(NS(=O)(=O)c3c(C)c(C)cc(C)c3C)ccc2s1	2.8µM*	-8%	-22%	?	-82*	?
CC(C)(C)NC(=O)c1cccc(NC(=O)c2ccc(NC(=O)c3ccco3)cc2)c1	2.5µM*	-5%	.	-9%	-33	-4%
O=C(C[n+]1cccc2cc(Cl)ccc21)c1ccc(Br)cc1	.	.	.	126%	.	i
CC[C@H](C)/C=C(C)/C=C/C(=O)Cc1cc(O)c(C)c(O)c1C=O	?	28µM*	-14%	22%	4	5%
Cc1cc2nc(-c3ccccc3)c(Cc3cccc(Cl)c3)n2c(C)c1Br	.	.	-1%	-1%	47	21%
CN(C)CCNc1ncnc2ccccc12	0%	-1%	10%	.	45	.
Cc1c(N)cc[n+](CC(=O)c2ccccc2)c1C	8.9µM*	-29%	-12%	-15%	-76*	-4%
CCOC(=O)C1CCN(C(=O)COc2ccc(N(C)S(=O)(=O)c3cccs3)cc2)CC1	21%	-3%	?	-13%	-7	.
Cc1ccc(NC(=S)Nc2cccc(-c3n[nH]c(=S)o3)c2)cc1	12%	13µM*	28%	24%	-34	11%
C=C(C)c1ccccc1NC(=O)CCN1C(=O)c2ccccc2S1(=O)=O	7%	31%	-2%	5%	4	-14%
COc1ccc2nc(-c3ccccc3)nc(SC)c2c1	11µM*	.	26%	?	26	-12%
C=CCc1ccc(OCC(O)CN2CCCCC2)c(OC)c1 (centres undefined)	-8%	1%	9%	-4%	-11	-11%
Cc1cc2nc(-c3ccccc3Br)n(C(C(=O)NC(C)(C)C)c3ccccc3)c2cc1C (centres undefined)	.	.	.	.	-99*	.
O=C(N/N=C/c1cccc([N+](=O)[O-])c1)c1cc(-c2ccccc2)nc2ccccc12	9%	2%	?	.	-7	.
COc1ccc(Cl)cc1S(=O)(=O)NC(C)C(=O)NCc1ccc2c(c1)OCO2 (centres undefined)	18%	-1%	41%	-1%	-20	-1%
